An excerpt weighted towards active compounds, which were near 9.4% of everything screened.
NPC1 prom act: qHTS Assay for NPC1 Promoter Activators | Huh7 NPC1 promoter luciferase reporter, 24 h | Potency, µM (series often up to 9.22 µM), for the others: at the highest dose activation, hits mostly activators | 320,000 tested, 2.4% active | AID 485313, 2010; also: % of control where 0% means no effect; nearly all actives have a fitted effect of over 60% in size
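Luminescence read-out of NPC1 promoter-driven luciferase in stably transfected Huh7 cells; compounds delivered in DMSO and left 24 h at 37C, 5% CO2, qHTS titration format.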
ELG1 genotox: qHTS screen for small molecules that induce genotoxicity in human embryonic kidney (HEK293T) cells expressing luciferase-tagged ELG1; Potency, µM (highest dose often 46 µM), for inactives: top-dose activity change, positive = activation, usual class: activators; HEK293T ELG1-luciferase reporter, luminescence, 16 h; 330,000 tested, 1.3% active; AID 504466, 2011; also: % of control where 0% means no effect; nearly all actives have a fitted effect of over 60% in size
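DMSO vehicle served as control against compound-treated ELG1-luciferase HEK293T cells; exposure lasted 16 hr at 37 °C and 5% CO2, followed by ONE-Glo luminescence detection after 30 min.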
ELG1 repair inh: qHTS screen for small molecules that inhibit ELG1-dependent DNA repair in human embryonic kidney (HEK293T) cells expressing luciferase-tagged ELG1. HEK293T ELG1-luciferase reporter, luminescence, 16 h; DNA damage induced by 5-fluorouridine. Potency, µM (doses to about 46.1 µM), without a hit: at the top dose activity change, negative = inhibition, most hits filed as inhibitors. 330,000 tested, 2.3% active. AID 504467, 2011; also: % is scaled to controls: 0 for no effect and ±100 for the full control effect; nearly all actives have a fitted effect of over 55% in size
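In this reporter screen, reduction of luminescence relative to DMSO vehicle indicated activity. Compounds and 5-fluorouridine were added together to 2,000 cells per well, incubated for 16 hr at 37 °C, then developed with ONE-Glo.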
FLuc counter: qHTS profiling assay for firefly luciferase inhibitor/activator using purifed enzyme and Km concentrations of substrates (counterscreen for miR-21 project); Luciferin 4-monooxygenase (Photinus pyralis), P08659; purified FLuc, Km substrates, luminescence inhibition; 360,000 tested, 6.9% active; Potency, µM (titrated, usually from 57.5 µM), for the others: top-dose activity change, negative = inhibition, hits mostly inhibitors;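 also: plate controls were vehicle for no effect and reference inhibitor for full effect; nearly all actives have a fitted effect of over 55% in size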
Target sequence (P08659 whole entry, looked up): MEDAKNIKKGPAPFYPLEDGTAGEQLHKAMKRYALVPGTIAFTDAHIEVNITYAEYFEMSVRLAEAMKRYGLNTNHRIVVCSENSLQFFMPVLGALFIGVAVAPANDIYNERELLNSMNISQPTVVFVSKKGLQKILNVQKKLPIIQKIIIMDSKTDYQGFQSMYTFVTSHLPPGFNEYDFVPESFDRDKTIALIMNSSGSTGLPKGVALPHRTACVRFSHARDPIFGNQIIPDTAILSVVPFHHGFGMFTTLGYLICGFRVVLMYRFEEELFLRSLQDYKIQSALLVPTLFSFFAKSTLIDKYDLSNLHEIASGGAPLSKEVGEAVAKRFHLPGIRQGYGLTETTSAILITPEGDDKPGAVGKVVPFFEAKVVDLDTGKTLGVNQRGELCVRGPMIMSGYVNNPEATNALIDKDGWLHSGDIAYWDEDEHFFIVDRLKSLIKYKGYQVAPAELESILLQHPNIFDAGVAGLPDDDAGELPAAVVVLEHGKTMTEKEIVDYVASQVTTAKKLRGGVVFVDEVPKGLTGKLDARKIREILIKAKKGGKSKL
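Purified P. pyralis luciferase (10nM final) with 10uM D-luciferin and 10uM ATP (Km levels) in 50mM Tris acetate pH 7.5, 10mM Mg acetate, 0.01% Tween-20, 0.05% BSA; qHTS 6-point titration, ~60 µM downward; luminescence read.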
SMN2 splice enh: qHTS Assay for Enhancers of SMN2 Splice Variant Expression. HEK293 SMN2-luciferase splicing reporter, luminescence, 30-36 h. Potency, µM (top dose mostly 46.1 µM), for the others: top-dose activity change, positive = activation, most hits filed as activators. 210,000 tested, 2.8% active. AID 1458, 2008; also: % of control where 0% means no effect; nearly all actives have a fitted effect of over 55% in size
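HEK293 cells carry an SMN2 minigene-luciferase reporter in which exon 7 inclusion puts luciferase in frame. Cells were seeded at 2000 cells/well, attached for 10-12 hours, then exposed to compounds for 30-36 hours at 37C before ONE-Glo luminescence.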
Rab9 promoter act: qHTS Assay for Rab9 Promoter Activators; Potency, µM (doses to about 9.22 µM), for the others: at the top dose activation, negative = inhibition, most hits filed as activators; Huh7 Rab9 promoter-luciferase reporter, luminescence, 24 h; 320,000 tested, 2.8% active; also: % of control where 0% means no effect; nearly all actives have a fitted effect of over 60% in size
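Huh7 cells stably carrying Rab9 promoter–luciferase reporter, plated 1500 cells/well, compound added after 2 h and incubated 24 h at 37 °C; luciferase luminescence then read after 10 min with detection reagent.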
* = called active by the depositor; ? = inconclusive; . = no result given; [ ] = remark or other dose. Calls follow the shape of the dose curve; as a rule, active = well fitted curve in the direction sought with a large enough effect; inconclusive = small, poorly fitted or top-dose-only effect, or another doubt; inactive = no such curve, though single readings can be large; an effect the other way counts as inactive or inconclusive. Potency is read from the fitted curve at half-maximal effect.

SMILES	NPC1 prom act	ELG1 genotox	ELG1 repair inh	FLuc counter	SMN2 splice enh	Rab9 promoter act
CC(=O)N=C1SC2CS(=O)(=O)CC2N1Cc1ccc(C)cc1 (centres undefined)	1%	-2%	26%	-1%	.	-3%
Cn1c(SCC(=O)N2CCCC2)nc2ccccc21	0%	0%	-11%	-2%	8%	1%
COC(=O)[C@H](COC(C)(C)C)NC(=O)O[C@@H]1C(=O)c2cc(Br)ccc2O[C@H]1c1ccc2c(c1)OCO2	.	.	.	.	1%	.
COc1ccc(C(=O)NNc2ccccc2)cc1OC	-5%	9%	2%	-1%	-25%	-3%
CCN(CC)S(=O)(=O)c1ccc2[nH]cc(C(=O)NCCC3=CCCCC3)c(=O)c2c1	-10%	-19%	13µM*	0%	-47%	-7%
COc1cc2ccccc2cc1C(=O)Nc1ccccc1N1CCCC1	-1%	-17%	-6%	?	.	-1%
COc1ccc(/C=C2\CCC(C3CCCC3)C2=O)c(OC)c1 (centres undefined)	25%	8%	?	21µM*	.	13%
Cc1cccc(C)c1-n1c(SCC(=O)N2CC(=O)Nc3ccccc32)nc2ccccc2c1=O	-4%	-1%	-29%	2%	14%	-6%
Cc1cc(C)cc(Nc2ncc3c(n2)CCCC3=O)c1	4µM*	?	?	3.4µM*	2.5µM*	4µM*
CC1(c2ccccc2)CC(C)(C)N(C(=O)c2cccc(Cl)c2)c2ccccc21 (centres undefined)	.	.	.	-3%	-54%	.
Cc1ccc(-c2onc(C)c2C)cc1S(=O)(=O)NCc1cccs1	.	.	.	-10%	.	.
CCc1ccc(-n2nc(C)c3c(C)cc(=O)n(CC(=O)Nc4ccc(C(C)=O)cc4)c32)cc1	.	.	.	3%	.	.
Cc1ccn2cc(-c3cccc(S(=O)(=O)N4CCCC4)c3)nc2c1	14%	6%	-6%	12µM*	.	9%
CN(C)CCN(C(=O)c1ccc(C(=O)c2ccccc2)cc1)c1nc2cc3c(cc2s1)OCCO3	15%	?	?	-4%	.	21%
Cc1oc2ccc(O)c(CN3CCCCCC3)c2c1C(=O)Nc1cccc(Cl)c1C	.	.	.	-5%	-15%	.
Cc1ccc(NC(=S)c2ccc(N(C)C)cc2)cc1	0.89µM*	3.7µM*	?	1.7µM*	4.5µM*	1.3µM*
CN(C)CCCN1C(=O)c2cccc3c([N+](=O)[O-])ccc(c23)C1=O	-16%	-19%	13µM*	-4%	-36%	-15%
N/C(Cc1cccs1)=N\OC(=O)COc1ccc(Br)cc1Cl	?	?	?	11µM*	6%	25%
NS(=O)(=O)c1ccc(Nc2nc(-c3ccc(O)cc3O)cs2)cc1	-1%	?	-18%	?	14%	-9%
Cc1ccsc1C(=O)OCC(=O)c1ccc[nH]1	?	?	?	13µM*	.	2.8µM*
Cc1cc(OCCCSc2nc(-c3ccc(C(C)(C)C)cc3)nc3cc(=O)[nH]n23)ccc1Cl	.	.	.	-13%	.	.
COc1cc2ccccc2cc1C(=O)Nc1ccc(N2CCN(C)CC2)cc1	?	14µM*	?	4.8µM*	50%	3.5µM*
O=C(Cc1cccc2ccccc12)N/N=C/c1ccc(Sc2cccc3cccnc23)o1	1%	-11%	16µM*	3%	-58%	-12%
O=C(Nc1ccc(Cl)cc1Cl)C1=Cc2ccccc2OC1	1.4µM*	2.1µM*	?	1.9µM*	?	1µM*
O=c1ccc2cc3c(-c4ccccc4)coc3cc2o1	-1%	7%	16%	19µM*	.	3%
SMILES	NPC1 prom act	ELG1 genotox	ELG1 repair inh	FLuc counter	SMN2 splice enh	Rab9 promoter act
CCOC(=O)c1nnc(-c2ccc(C)cc2)nc1Sc1ccc(Cl)cc1	13%	-7%	7%	-4%	-4%	-4%
O=C(O)c1ccc(NC(=S)NC(=O)c2ccc(-c3ccc(Br)cc3)o2)cc1	1%	7%	13%	-5%	.	2%
O=C(Nc1ccc2c(c1)CCC2)c1ccccc1	1.3µM*	2.6µM*	?	1.1µM*	2µM*	0.5µM*
O=C(NCC1CCCO1)c1cc(-c2ccc(Cl)cc2Cl)on1 (centres undefined)	3.5µM*	?	?	3.4µM*	25µM*	2.8µM*
Cc1cc(Nc2ccccc2O)nc(C)n1	.	.	.	-7%	.	.
O=C(Nc1ccc(Br)cc1)c1ccc(F)c(S(=O)(=O)N2CCc3ccccc32)c1	.	.	.	-9%	.	.
CCOC(=O)c1c(S(=O)(=O)NCC(=O)N(C)Cc2ccccc2)c(C)n(C)c1C	.	.	.	-5%	.	.
CCc1ccc(Nc2nnc(SCC(=O)Nc3ccc(C(=O)O)cc3)s2)cc1	18%	6%	?	0.54µM*	.	18%
Cc1ccc(C)c(Cn2nnc3c(=O)[nH]c(C4CCN(S(=O)(=O)c5ccc(S(=O)(=O)NC6CC6)cc5)CC4)nc32)c1	-1%	-9%	16µM*	4%	.	-8%
CCC(C)Sc1nc2c(c(=O)[nH]c(=O)n2C)n1CC(O)COc1ccccc1C (centres undefined)	-1%	-5%	16µM*	-1%	11%	-9%
CCc1ccc(NC(=O)c2cccc(C(=O)Nc3ccc(CC)cc3)n2)cc1	9%	6%	?	5.4µM*	.	16%
Cc1noc(-c2ccc(NCc3ccccc3)c([N+](=O)[O-])c2)n1	.	.	.	-16%	.	.
CCOc1ccc(N(C)C(=O)c2oc(=O)c3ccccc3c2-c2ccccc2)cc1	.	.	.	3%	-25%	.
COc1ccc2nc(/N=C/c3c(C)[nH]n(-c4ccc(C)cc4)c3=O)sc2c1	11%	4%	?	7.6µM*	?	22%
Cc1ccc2c(c1)C(c1ccc(F)cc1)N(C(=O)c1ccc(S(=O)(=O)N3CCCCC3)cc1)CC(=O)N2 (centres undefined)	.	.	.	-2%	3%	.
O=C1c2ccccc2C(=O)C1c1ccc(Br)cc1	?	?	?	6µM*	.	10%[1.84 µM]

Screening data (PubChem BioAssay)
